Among all 1,200 compounds or so, about 480 (40%) were called active. About 29% were inconclusive and are not listed. Calls follow the shape of the dose curve; as a rule, active = well fitted inhibition curve with a large enough effect; inconclusive = small, poorly fitted or top-dose-only effect; inactive = no such curve, though single readings can be large or run the other way. The list shows a part of the results.
Potency is read from the fitted curve at half-maximal effect.

The nature of this assay: qHTS Assay to Find Inhibitors of Chronic Active B-Cell Receptor Signaling: Hit Validation in Primary Screen. Also: nearly all actives have a fitted effect of over 75% in size. Particulars: ABC-DLBCL IkB-luc/CBR ratio luminescence, 4 h; series mostly up to 46.1 µM. Put shortly: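 Concentration series (3 nM to 46 uM) tested on TMD8 cells induced with doxycycline for 4 h. Filter-corrected green (IkBa fusion) over red (unfused) luciferase signal; Data were normalised to 10 uM MG-132 and untreated cell wells.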
On the technique in general: Quantitative high-throughput screening tests each substance at several concentrations.
Regarding `O=C(NC(=S)Nc1cccc(F)c1)c1cccc([N+](=O)[O-])c1`, the Potency result was “inactive”. For `Cc1ccc(/C=N/NC(=O)c2cc(-c3ccncc3)nc3ccccc23)o1`, the Potency was 5.17 µM (active). Under `CCOc1c(Br)cc(CNc2ccc3c(c2)OCCO3)cc1OC` stands 10.3 µM (active); under `C=CCNC(=S)N/N=C/c1ccc(C)s1`, “inactive”; under `CCONC(=O)Nc1ccccc1[N+](=O)[O-]`, “inactive”. To `Cc1ccc(Nc2nc(-c3c(C)nc4ncccn34)cs2)cc1` belongs 4.11 µM (active). For `Oc1[nH]c2ccc(Br)cc2c1N=NC(=S)Nc1ccc(F)cc1`, the Potency entry was “inactive”. Under `Cc1cccc(N(C)S(=O)(=O)c2ccc(-c3cc(C)no3)s2)c1` stands “inactive”.

On to `Cc1ccc(NS(=O)(=O)c2cc(-c3n[nH]c(=O)c4ccccc34)ccc2C)cc1`, for which the Potency is 18.4 µM (active). Turning to `COc1ccc(C2=Nn3c(nnc3-c3ccccn3)SC2)cc1OC`, the Potency entry was “inactive”.

Take `CCOc1ccc(CCNC(=O)c2cc(=O)[nH]c3ccc(S(=O)(=O)N4CCCCC4C)cc23)cc1OCC` (centres undefined): the Potency result was “inactive”. Under `COc1ccc(CCNCC(O)COc2cccc(Br)c2)cc1` (centres undefined) stands “inactive”; under `CCOC(=O)C(C)Oc1cccc2c(=O)n(CC(=O)NCc3ccccc3)ccc12` (centres undefined), 4.11 µM (active); under `Cc1ccc(/C(C#N)=C\c2ccc(N3CCOCC3)o2)cc1`, “inactive”.

Take `Cc1ccc(S(=O)(=O)Nc2cccc(-c3ccc4nncn4n3)c2)cc1`: the Potency is 16.4 µM (active).

As to `COc1ccc(/C=N/NC(=O)c2[nH]c3ccc(C)cc3c2-c2ccccc2)c(C(=O)O)c1OC`, the Potency entry was “inactive”.

In the case of `O=C(CSc1cccc[n+]1[O-])c1ccc(-c2ccccc2)cc1`, the Potency entry is “inactive”. Under `O=C(N/N=C/c1ccc([N+](=O)[O-])o1)c1cc(-c2ccc(-c3ccccc3)cc2)nc2ccccc12` stands 4.61 µM (active); under `CCN(CC)S(=O)(=O)c1ccc(N2CCOCC2)c(NC(=O)c2[nH]c(C)c(C(C)=O)c2C)c1`, “inactive”. To `COc1ccccc1NC(=O)c1c(N=Cc2c(O)ccc3ccccc23)cnn1C` belongs 3.26 µM (active); to `COc1cc2c(c(OC)c1OC)-c1ccc(OC)c(=O)cc1[C@@H](N(C)CC#CCO)CC2`, 0.259 µM (active); to `COc1ccc(OC)c(C2CC(=O)c3c([nH]c(C(=O)OC(C)C)c3C)C2)c1` (centres undefined), 1.64 µM (active). Turning to `COc1cc(OC)cc(C(=O)NCC(=O)Nc2ccc(-c3ccccc3)cc2)c1`, the Potency was 20.6 µM (active). Consider `Cc1c(CCC(=O)N2CCC[C@H]2C(=O)O)c(=O)oc2cc3oc4c(c3cc12)CCCC4`, for which the Potency is 23.1 µM (active). With `COc1ccc(/C=N\NC(=O)c2c(C)nc3ccc(Br)cn23)cc1`, the Potency result is “inactive”. Turning to `COc1cccc(/C=N/NC(=O)c2[nH]nc3c2CCc2ccccc2-3)c1O`, the Potency was 20.6 µM (active). To `CSc1nc(SCC(=O)NCc2ccco2)c2c3c(sc2n1)COC(C)(C)C3` belongs 20.6 µM (active); to `Cc1ccc(-c2oc3ncnc(N)c3c2-c2ccc(C)cc2)cc1`, “inactive”; to `CCN(CC)c1ccc(-c2nn3c(-c4ccccc4OC)nnc3s2)cc1`, 1.46 µM (active).

(Values after PubChem BioAssay AID651558 (National Center for Advancing Translational Sciences (NCATS), 2012).)
